# Test results published in publication PMC8384837, “Expanding the binding specificity for RNA recognition by a PUF domain”.
# Assays:
# Test in all cases: yeast three-hybrid, YBZ-1, SC-Leu-His + 0.5 mM 3-AT, 4 days
# Conditions in all cases: tags: N-Gal4 AD-HA kept; label: inside an RPR1-promoter hybrid RNA with tandem MS2 sites; ssRNA
# [1] = biological target: PUM1 PUF domain R8-RKK (Homo sapiens, UniProt Q14671 828-1176, N1122R;Y1123K;Q1126K)
# How it was run: (§1)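 A centromeric plasmid in strain YBZ-1 co-expressed Pumilio-1 PUF domain libraries, randomized at the three base-contacting residues of each repeat, with matching RNA elements; the strain carries a LexA–MS2 coat fusion and a HIS3 reporter. After four days on SC-Leu (input) or SC-Leu-His + 0.5 mM 3-AT (selection), the repeat regions were PCR-amplified and Illumina-sequenced. The interaction score is the log change in variant frequency from input to selection, using log2 and a pseudocount of 1 where absent.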
# [2] = biological target: PUM1 PUF domain R8-LYK (Homo sapiens, UniProt Q14671 828-1176, N1122L;Q1126K)
# How it was run: as §1
# [3] = biological target: PUM1 PUF domain R5-GWS (Homo sapiens, UniProt Q14671 828-1176, C1007G;R1008W;Q1011S)
# How it was run: as §1
# [4] = biological target: T1, PUM1 PUF domain R6-VFS (Homo sapiens, UniProt Q14671 828-1176, N1043V;Y1044F;Q1047S)
# T1 sequence: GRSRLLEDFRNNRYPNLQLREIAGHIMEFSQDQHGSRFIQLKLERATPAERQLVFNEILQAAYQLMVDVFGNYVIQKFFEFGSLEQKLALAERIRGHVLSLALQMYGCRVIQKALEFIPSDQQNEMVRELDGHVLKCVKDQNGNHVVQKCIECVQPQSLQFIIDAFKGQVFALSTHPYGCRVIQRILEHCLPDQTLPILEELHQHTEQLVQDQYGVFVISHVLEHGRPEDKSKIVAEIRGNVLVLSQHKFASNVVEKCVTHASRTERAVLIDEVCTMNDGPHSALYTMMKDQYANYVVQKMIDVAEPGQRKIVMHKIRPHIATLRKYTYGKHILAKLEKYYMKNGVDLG
# How it was run: as §1
# [5] = biological target: PUM1 PUF domain R3-FSS (Homo sapiens, UniProt Q14671 828-1176, C935F;R936S;Q939S)
# How it was run: as §1
# [6] = biological target: PUM1 PUF domain R7-TVA (Homo sapiens, UniProt Q14671 828-1176, S1079T;N1080V;E1083A)
# How it was run: as §1
# [7] = biological target: PUM1 PUF domain R3-MWG (Homo sapiens, UniProt Q14671 828-1176, C935M;R936W;Q939G)
# How it was run: as §1
# [8] = biological target: PUM1 PUF domain R2-CFP (Homo sapiens, UniProt Q14671 828-1176, N899C;Y900F;Q903P)
# How it was run: as §1
# [9] = biological target: PUM1 PUF domain R5-KGL (Homo sapiens, UniProt Q14671 828-1176, C1007K;R1008G;Q1011L)
# How it was run: as §1
# [10] = biological target: PUM1 PUF domain R1-RGI (Homo sapiens, UniProt Q14671 828-1176, S863R;R864G;Q867I)
# How it was run: as §1
sequence,measurement,setting,value
GGCUAGAACUAGUGGAUCCCCCGGCGCCCGGCGGCUCGAGCCCGGGUAAGCGUAAAUAGUCUGCAUGCCGCCGGGCGCCAUGCCUGCAGGUCGACUCUAGAAAACAUG,binding signal,[1],4.27 log2 enrichment (interaction score)
same,binding signal,[2],5.14 log2 enrichment (interaction score)
GGCUAGAACUAGUGGAUCCCCCGGCGCCCGGCGGCUCGAGCCCGGGUAAGUGUAAAUAGUCUGCAUGCCGCCGGGCGCCAUGCCUGCAGGUCGACUCUAGAAAACAUG,binding signal,[1],4.25 log2 enrichment (interaction score)
same,binding signal,[3],4.65 log2 enrichment (interaction score)
same,binding signal,[4],2.71 log2 enrichment (interaction score)
same,binding signal,[2],5.28 log2 enrichment (interaction score)
GGCUAGAACUAGUGGAUCCCCCGGCGCCCGGCGGCUCGAGCCCGGGUAAGUGUAAGUAGUCUGCAUGCCGCCGGGCGCCAUGCCUGCAGGUCGACUCUAGAAAACAUG,binding signal,[5],2.46 log2 enrichment (interaction score)
GGCUAGAACUAGUGGAUCCCCCGGCGCCCGGCGGCUCGAGCCCGGGUAAGUUUAAAUAGUCUGCAUGCCGCCGGGCGCCAUGCCUGCAGGUCGACUCUAGAAAACAUG,binding signal,[6],3.46 log2 enrichment (interaction score)
GGCUAGAACUAGUGGAUCCCCCGGCGCCCGGCGGCUCGAGCCCGGGUAAGUGUAAUUAGUCUGCAUGCCGCCGGGCGCCAUGCCUGCAGGUCGACUCUAGAAAACAUG,binding signal,[7],3.86 log2 enrichment (interaction score)
GGCUAGAACUAGUGGAUCCCCCGGCGCCCGGCGGCUCGAGCCCGGGUAAGUGUAAAAAGUCUGCAUGCCGCCGGGCGCCAUGCCUGCAGGUCGACUCUAGAAAACAUG,binding signal,[8],10.2 log2 enrichment (interaction score)
GGCUAGAACUAGUGGAUCCCCCGGCGCCCGGCGGCUCGAGCCCGGGUAAGUGUCAAUAGUCUGCAUGCCGCCGGGCGCCAUGCCUGCAGGUCGACUCUAGAAAACAUG,binding signal,[9],3.86 log2 enrichment (interaction score)
GGCUAGAACUAGUGGAUCCCCCGGCGCCCGGCGGCUCGAGCCCGGGUAAGUGUAAAUCGUCUGCAUGCCGCCGGGCGCCAUGCCUGCAGGUCGACUCUAGAAAACAUG,binding signal,[10],2.06 log2 enrichment (interaction score)
GGCUAGAACUAGUGGAUCCCCCGGCGCCCGGCGGCUCGAGCCCGGGUAAGUGUAAAUUGUCUGCAUGCCGCCGGGCGCCAUGCCUGCAGGUCGACUCUAGAAAACAUG,binding signal,[10],1.53 log2 enrichment (interaction score)
